Bioassay records (PubChem)
FLuc modulator = qHTS profiling assay for firefly luciferase inhibitor/activator using purifed enzyme and Km concentrations of substrates (counterscreen for miR-21 project). Luciferin 4-monooxygenase (Photinus pyralis), P08659. purified FLuc, Km substrates, luminescence inhibition. Potency, µM (top dose mostly 57.5 µM), for the others: at the top dose activity change, negative = inhibition, most hits filed as inhibitors. 6.9% of 360,000 active. AID 588342, 2011;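 further: plate controls were vehicle for no effect and reference inhibitor for full effect; nearly all actives have a fitted effect of over 55% in size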
Target sequence (P08659 whole entry, looked up): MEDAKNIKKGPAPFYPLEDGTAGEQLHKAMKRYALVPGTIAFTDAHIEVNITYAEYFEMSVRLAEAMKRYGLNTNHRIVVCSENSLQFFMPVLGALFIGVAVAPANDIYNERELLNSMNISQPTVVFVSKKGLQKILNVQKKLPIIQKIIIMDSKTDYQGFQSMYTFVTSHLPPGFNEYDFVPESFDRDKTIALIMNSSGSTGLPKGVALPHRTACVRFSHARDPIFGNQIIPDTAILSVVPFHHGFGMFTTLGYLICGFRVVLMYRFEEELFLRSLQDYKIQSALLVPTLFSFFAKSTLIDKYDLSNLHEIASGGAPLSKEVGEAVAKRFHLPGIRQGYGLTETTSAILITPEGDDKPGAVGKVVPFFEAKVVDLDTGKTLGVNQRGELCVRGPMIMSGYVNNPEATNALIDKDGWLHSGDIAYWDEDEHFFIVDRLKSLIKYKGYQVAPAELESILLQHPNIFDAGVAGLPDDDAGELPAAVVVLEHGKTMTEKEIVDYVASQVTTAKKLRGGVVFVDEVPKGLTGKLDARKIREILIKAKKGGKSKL
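Biochemical qHTS of compounds, final roughly 60 µM downward over six points, against 10 nM purified firefly luciferase using Km concentrations of substrates (10 uM D-luciferin, 10 uM ATP) in Tris acetate pH 7.5 buffer; luminescence output.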
ELG1 DNA repair = qHTS screen for small molecules that inhibit ELG1-dependent DNA repair in human embryonic kidney (HEK293T) cells expressing luciferase-tagged ELG1 | AID 504467, 2011 | HEK293T ELG1-luciferase reporter, luminescence, 16 h; DNA damage induced by 5-fluorouridine | Potency, µM (series often up to 46.1 µM), for inactives: at the top dose activity change, negative = inhibition, hits mostly inhibitors | 2.3% of 330,000 active; further: on the % scale 0 is the no-effect control and ±100 the full control effect; nearly all actives have a fitted effect of over 55% in size
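Overnight (16 hr) co-exposure of 2,000 cells/well to 5-fluorouridine and compound at 37 °C preceded detection. Luciferase was quantified via ONE-Glo luminescence; loss of signal denotes inhibition.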
SMN2 splice up = qHTS Assay for Enhancers of SMN2 Splice Variant Expression | HEK293 SMN2-luciferase splicing reporter, luminescence, 30-36 h | Potency, µM (series often up to 46.1 µM), for the others: at the top dose activity change, positive = activation, most hits filed as activators | 2.8% of 210,000 active; further: % of control where 0% means no effect; nearly all actives have a fitted effect of over 55% in size
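HEK293 cells carry an SMN2 […]–luciferase reporter in which exon 7 inclusion puts luciferase in frame. Cells were plated 10-12 h before compound addition, then incubated 30-36 h at 37C. ONE-Glo luminescence was read; sodium butyrate at 4.5 mM final served as control.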
ELG1 genotoxic = qHTS screen for small molecules that induce genotoxicity in human embryonic kidney (HEK293T) cells expressing luciferase-tagged ELG1; Potency, µM (series often up to 46 µM), inactives show at the highest dose activity change, positive = activation, usual class: activators; 1.3% of 330,000 active; HEK293T ELG1-luciferase reporter, luminescence, 16 h; further: % of control where 0% means no effect; nearly all actives have a fitted effect of over 60% in size
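16 hr compound incubation (37 °C, 5% CO2) of HEK293T cells carrying luciferase-tagged ELG1; luciferase then measured by ONE-Glo luminescence after 30 min at RT.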
NPC1 prom act = qHTS Assay for NPC1 Promoter Activators; 2.4% of 320,000 active; Potency, µM (doses to about 9.22 µM), for the others: at the highest dose activation, most hits filed as activators; Huh7 NPC1 promoter luciferase reporter, 24 h; further: % of control where 0% means no effect; nearly all actives have a fitted effect of over 60% in size
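Compounds in DMSO were transferred onto Huh7 NPC1-luciferase reporter cells pre-incubated 2 h; after 24 h at 37 °C, Amplite reagent was dispensed and luminescence recorded 10 min later.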
Rab9 prom act = qHTS Assay for Rab9 Promoter Activators; Huh7 Rab9 promoter-luciferase reporter, luminescence, 24 h; Potency, µM (titrated, usually from 9.22 µM), inactives show at the highest dose activation, negative = inhibition, actives largely listed as activators; 2.8% of 320,000 active; further: % of control where 0% means no effect; nearly all actives have a fitted effect of over 60% in size
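Cells were plated at 1500 per well in reduced-serum medium with 10% FBS and left 2 h. Compound in DMSO was then added for 24 h at 37 °C. Reporter signal was read by luminescence after 10 min with luciferase detection reagent.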
Numbers without * were called inactive; ? = inconclusive; nt = no result given; [ ] = dose if it differs, or a comment. This is a sample that favours compounds with a hit; in the whole collection about 9.2% have one here. The call rests on the fitted dose curve; in most records, active means well fitted curve in the direction sought with a large enough effect; inconclusive means small, poorly fitted or top-dose-only effect, or another doubt; inactive means no such curve, though single readings can be large; an effect the other way counts as inactive or inconclusive. Potency means the concentration at half of the fitted maximal effect.

SMILES | FLuc modulator | ELG1 DNA repair | SMN2 splice up | ELG1 genotoxic | NPC1 prom act | Rab9 prom act
Cc1ccn2c(NC3CCCC3)c(-c3ccsc3)nc2c1 | 24µM* | ? | -30% | -6% | 1% | -7%
O=C(Nc1cc(NC(=O)c2ccccc2F)ccc1Cl)c1ccccc1 | 15µM* | 9% | nt | -6% | 4% | 9%
CCS(=O)(=O)c1ccc(-c2csc(-c3ccccc3Cl)n2)c(Cl)c1Cl | -19% | 6% | -17% | ? | 6% | 2%
COc1ccc(/C=N/NC(=O)c2cccc(NC(=O)c3ccccc3Cl)c2)c(OC)c1 | 4.3µM* | -7% | -28% | 14% | 10% | 2%
Cc1cccc(C(=O)N2CCCC(CCC(=O)N3CCN(c4ccccn4)CC3)C2)c1C (stereo not given) | -1% | ? | nt | -16% | -24% | -7%
Cc1ccc(CCNC(=O)c2cc3sccc3n2Cc2ccc(Cl)cc2)cc1 | -1% | nt | -2% | nt | nt | nt
COc1ccc(-n2c(SCC(=O)Nc3cc(C(=O)O)ccc3C)nc3ccccc3c2=O)cc1Cl | -3% | -19% | nt | -2% | -2% | 0%
CCOc1ccc(/C=N/NC(=O)c2ccc(Cn3cc(Br)cn3)o2)cc1 | 6.7µM* | ? | 7% | 17% | 4% | 2%
COc1ccc(-c2cn3c(C)c(C(=O)Nc4cccc(C)n4)sc3n2)cc1 | 12µM* | ? | ? | -12% | 0% | 2%
CCN(CC)S(=O)(=O)c1ccc2c(c1)nc(SCC(=O)N1CCOCC1)n2-c1ccccc1OC | -2% | -25% | -4% | -1% | -4% | 5%
COc1ccc(O)c(C(=O)c2cc(SCC(=O)O)c3nc4sc5c(c4c(=O)n3c2)CCCC5)c1 | 6.7µM* | 8% | nt | 4% | 2% | -3%
CCOC(=O)c1sc2nc3c(SCC(=O)O)cc(C(=O)c4cc(F)ccc4O)cn3c(=O)c2c1C | 8.5µM* | 24% | 23% | 4% | 1% | -3%
CCc1nc2nc(C)c(NS(=O)(=O)c3ccc(C)c(C)c3)c(=O)n2[nH]1 | 0% | 7% | nt | 2% | -4% | 2%
COCCN(CCOC)C(=O)c1ccc(SCc2ccc(C)cc2)c([N+](=O)[O-])c1 | -4% | ? | -13% | 1% | 0% | -5%
CCOC(=O)c1cc(-c2ccccc2)n(-c2cccc(C(=O)Nc3ccc(OC)cc3)c2)c1C | -6% | nt | nt | nt | nt | nt
CSc1ccc(Nc2nn(-c3ccc(OC(F)(F)F)cc3)nc2C(C)=O)cc1 | 1% | nt | -9% | nt | nt | nt
COCC(=O)Nc1ccc(OCc2ccccc2)cc1 | ? | ? | 13µM* | ? | ? | ?
O=C(Nc1ccc2c(c1)oc1ccccc12)C1CC1 | 5.4µM* | ? | ? | ? | 4µM* | 2.5µM*
Cc1nc2ccccc2nc1SCC(=O)N1CCC(C)CC1 | -10% | -12% | -27% | -1% | -6% | 6%
C=CCOc1ccc(/C=C/C(=O)Nc2ccc(C(=O)NC)cc2)cc1 | -18% | 15% | 0% | 7% | 1% | -7%
CC(C)c1ccc(NC(=O)C2=NNC(=O)CC2)cc1 | 12µM* | ? | nt | ? | 2.8µM* | 3.2µM*
Cc1c(NC(=O)CSc2ccc(Cl)cc2)cccc1-c1nc2ncccc2o1 | -3% | 9.2µM* | -36% | -6% | -6% | 5%
CCOC(=O)c1cc(-c2ccc(F)cc2)nc2c1c(=O)[nH]c(=O)n2Cc1ccccc1 | 0% | 29% | nt | ? | -4% | 0%
CC(NCc1ccccc1Cl)C(=O)Nc1ccc(C#N)cc1 (stereo not given) | 3% | 0% | 2% | -3% | -3% | 2%
COc1ccc(-c2nc(-c3cccc(C)c3)no2)cc1OC | 4.3µM* | ? | 13µM* | ? | 0.79µM* | 4.5µM*
